Reference: PubChem BioAssay AID652017 (The Scripps Research Institute Molecular Screening Center, 2013)
Screen size: about 370,000 compounds; about 3,800 (1%) were called active. Shown is part of a subset that was picked to be rich in actives. Values without a mark were called inactive. Cut-off read from the data, not from the text of the source: active = activation above about 7.8%; inactive = the rest.

Assay: SMARCA2 (BRM) function activators, primary screen, cell-based, luminescence, high throughput (AID 652017);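 note: 0% = vehicle wells and 100% = reference activator wells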
Details: MG213 cells, MMTV-luciferase reporter, dexamethasone, overnight; at 9.1 µM; active compounds read high

Row | Compound | activation
1 | Cc1cccc(C2C3=C(CCCC3=O)N=C3c4ccccc4C(=O)C32)c1 (stereo unspecified) | 1.45%
2 | COC(=O)[C@H](CCSC)NC(=O)Nc1ccc(OC)cc1 | 0.38%
3 | Cc1c(N=Nc2ccc(N(C)C)cc2)c(=O)n(-c2ccccc2)n1C | 7.84% (active)
4 | Cc1ccc(S(=O)(=O)c2c[nH]c3ccc(C)cc3c2=O)cc1 | -1.93%
5 | C=CCn1c(SCC(=O)/C(C#N)=C(\C)N)nc2sc(C)c(C)c2c1=O | -1.26%
6 | COc1ccc(C#CCNCc2ccc(OC)cc2OC)cc1 | -1.96%
7 | COCC(C)n1c(SCc2ccc(C(=O)OC)o2)nc2ccccc2c1=O (stereo unspecified) | 9.35% (active)
8 | COc1ccc(-n2c(SC)nc(O)cc2=O)cc1 | -1.4%
9 | Cc1ccc(-c2nc3ccc(Br)cn3c2Cc2ccccc2C(F)(F)F)cc1 | 8.44% (active)
10 | Cc1ccccc1CN1CCNC(=O)C1CC(=O)NCCC1=CCCCC1 (stereo unspecified) | 5.02%
11 | CCc1cc2c(=O)c(-c3nc4ccccc4n3C)c(CCCC(=O)O)oc2cc1OC(=O)C(C)(C)C | -2.32%
12 | Cc1noc(C)c1S(=O)(=O)N(C)C[C@H]1Oc2c(NC(=O)Nc3ccc4c(c3)OCO4)cccc2C(=O)N([C@H](C)CO)C[C@@H]1C | 8.33% (active)
13 | COc1ccccc1CN(C)C(=O)c1cc2ccccc2o1 | -0.29%
14 | COc1ccc(C(=O)CSc2nnc(-c3cnccn3)n2-c2ccc(C)cc2)cc1 | -2.56%
15 | CCOC(=O)C1=C(c2ccccc2)NC(=O)NC1c1cc(OC)c(OC)cc1OC (stereo unspecified) | -1.63%
16 | CC(C)Oc1ccc(C(=O)NCC(=O)Nc2ccc3c(c2)CCC3)cc1 | 5.66%
17 | COc1cc(NC(=O)C2CCCN(S(=O)(=O)c3ccc(C(C)(C)C)cc3)C2)cc(OC)c1 (stereo unspecified) | 2.08%
18 | O=C(NCc1ccc(Cl)cc1)C1CCCN(c2nc3ccccc3o2)C1 (stereo unspecified) | -7.39%
19 | COc1ccc(N(CC(=O)NC(C)(C)C)C(=O)c2ccco2)cc1 | -1.03%
20 | CCN(CC)CCNC(=O)c1ccc(NC(=O)c2cc(-c3ccncc3)nc3ccccc23)cc1 | 8.42% (active)
21 | O=S(=O)(c1ccccc1)N1CCC(c2nc3ccccc3o2)CC1 | -4.23%
22 | CC(=O)c1sc(N/N=C\c2ccc(C)cc2)nc1C | 13.4% (active)
23 | CCOC(=O)c1sc2nc(C)nc(SCC(N)=O)c2c1C | -1.05%

Row | Compound | activation
24 | CCOc1ccc(-n2c(SCC(=O)Nc3cc(C)c(NC(=O)c4ccccc4)cc3OC)nnc2-c2cccs2)cc1 | -4.31%
25 | Cc1cccc(CSc2ccc(-c3cccs3)nn2)c1 | 9.78% (active)
26 | Cc1ccccc1CN1CCCCC(NC(=O)c2cccc(C#N)c2)C1=O (stereo unspecified) | -3.87%
27 | CC1CCC(NS(=O)(=O)c2ccc3c(c2)CC(=O)N3)CC1 (stereo unspecified) | -2.52%
28 | Cc1cc(C)c2nc(NC(=O)C3CCCO3)sc2c1 (stereo unspecified) | 7.96% (active)
29 | COCC(=O)Nc1c(I)c(C(=O)NCC(O)CO)c(I)c(C(=O)N(C)CC(O)CO)c1I (stereo unspecified) | -1.43%
30 | O=C(O)Cn1c(Cc2ccccc2)nc2ccccc21 | -0.68%
31 | CCN(CC)CCNC(=O)c1sc2ncn(CC(=O)Nc3ccc(C)c(Cl)c3)c(=O)c2c1C | 7.84% (active)
32 | COc1ccc(CN2C(=O)N3Cc4cc(OC)ccc4C3CS2(=O)=O)cc1 (stereo unspecified) | -5.55%
33 | CCCCOC(=O)Nc1nnc(CC(=O)NCc2ccccc2)s1 | -0.38%
34 | CCC(c1ccc(NC(=O)OC(C)(C)C)cc1)c1cc(OC)cc(OC)c1 (stereo unspecified) | -2.7%
35 | Cc1ccc(C(=O)N(Cc2ccccn2)CC2CCCO2)cc1 (stereo unspecified) | -2.73%
36 | CN(C(=O)c1cccc(NC(=O)Cc2cccc([N+](=O)[O-])c2)c1)C1CCCCC1 | -2.39%
37 | CSc1ccc(/C=C/C(=O)NC23CC4CC(CC(C4)C2)C3)cc1 | 1.32%
38 | CN(C)c1nc(NN)nc(Nc2ccc(F)cc2)n1 | -0.18%
39 | COC(=O)Cc1ccc(NC(=S)NCc2ccco2)cc1 | -1.02%
40 | C[C@H]1CCC/C=C/C(=O)c2c(O)cc(O)cc2CC(=O)O1 | 6.88%
41 | CN1CCC(=NNC(=O)c2ccc(N(Cc3ccc(Cl)cc3)S(C)(=O)=O)cc2)CC1 | -1.44%
42 | Cc1cc(-n2cnc(-c3cn(C)nc3C)n2)no1 | 8.03% (active)
43 | COC(=O)[C@]12C[C@H](CC(=O)N3CCN(C(=O)C4CC4)CC3)C(=O)N(CCC3=CCCCC3)C1=C[C@H](C(C)C)O[C@@H]2C1CC1 | 0.49%
44 | COC(=O)/C=C/C(=O)NCc1ccco1 | 1.96%
45 | Nn1c(SCC(=O)Nc2cccc3ccccc23)nnc1-c1cc(-c2ccc(F)cc2)n[nH]1 | -3.63%
46 | CC[C@H](NC(=O)[C@H](Cc1ccccc1)NC(=O)[C@H]1O[C@@H](n2cnc3c(=O)[nH]c(N)nc32)[C@H](O)[C@@H]1O)c1ccccc1 | -4.41%
